Laboratory results as given in PubChem BioAssay (NCI).
Where “and” joins values, the source holds several entries; their conditions need not be identical. Identical values can stand only once. This is part of a sample that, as a whole, favours compounds with a hit. Of some 83,000 tested, about 20% had one in any assay.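 Single-concentration screen, 48 h exposure, 96-well plates. Endpoint: percent growth. Below 10 = active.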 Where a structure was tested more than once in an assay, its records may differ in their call. Calls of active or inactive are those of the source.

Legend:
Experiment in all cases: NCI-60 one-dose screen, 48 h (100 = growth as untreated, 0 = no growth, -100 = all killed)
Conditions in all cases: 10 µM unless noted
NCI-H23 lung = tested on: NCI-H23 lung
NCI-H226 lung = tested on: NCI-H226 lung
NCI-H322M lung = tested on: NCI-H322M lung
NCI-H460 lung = tested on: NCI-H460 lung
HOP-92 NSCLC = tested on: HOP-92 NSCLC
NCI-H522 lung = tested on: NCI-H522 lung
A549/ATCC NSCLC = tested on: A549/ATCC NSCLC
786-0 renal = tested on: 786-0 renal
COLO 205 colon = tested on: COLO 205 colon
DU-145 prostate = tested on: DU-145 prostate
K-562 leukemia = tested on: K-562 leukemia
MALME-3M melanoma = tested on: MALME-3M melanoma
MDA-MB-231 breast = tested on: MDA-MB-231 breast
RXF 393 renal = tested on: RXF 393 renal
SF-268 CNS = tested on: SF-268 CNS
SF-295 CNS = tested on: SF-295 CNS
SF-539 CNS = tested on: SF-539 CNS
UACC-257 melanoma = tested on: UACC-257 melanoma
M14 melanoma = tested on: M14 melanoma
HOP-62 NSCLC = tested on: HOP-62 NSCLC

Measured: growth

O=C1OC(Oc2ccc(Br)cc2)(c2ccccc2)c2ccccc21 (stereo unspecified)
inactive: NCI-H23 lung 91.1% and 80.5% | NCI-H226 lung 75.6% and 83.7% | NCI-H322M lung 99.3% and 127% | NCI-H460 lung 91.3% and 87.8% | HOP-92 NSCLC 95.7% and 65.6% | NCI-H522 lung 69% | A549/ATCC NSCLC 82.6% and 88% | 786-0 renal 101% and 73.2% | COLO 205 colon 105% and 111% | DU-145 prostate 97.1% and 84.1% | K-562 leukemia 70.1% | MALME-3M melanoma 89.5% | MDA-MB-231 breast 86.4% and 107% | RXF 393 renal 82.7% and 82.3% | SF-268 CNS 91.7% and 76% | SF-295 CNS 83.1% and 82.3% | SF-539 CNS 104% and 98.5% | UACC-257 melanoma 88.5% and 90.9% | M14 melanoma 96.4% and 98.2%

Oc1c(CN2CCCCC2)ccc2cccnc12
inactive: NCI-H23 lung 79% and 80.2% | NCI-H226 lung 63.8% and 33.7% | NCI-H322M lung 36.5% and 32.4% | HOP-62 NSCLC 52.1% and 41.1% | NCI-H460 lung 21.1% and 10.5% | 786-0 renal 11% and 42.4% | COLO 205 colon 66.7% and 80.4% | DU-145 prostate 67.9% and 53.7% | K-562 leukemia 28.8% and 30.6% | MALME-3M melanoma 88.1% and 82.5% | MDA-MB-231 breast 53.2% and 46.9% | SF-268 CNS 69.3% and 47.6% | SF-295 CNS 37.1% | SF-539 CNS 74.7% and 57% | UACC-257 melanoma 77.1% and 71.6% | M14 melanoma 20.7% and 32.6%
-3.86% (active) and 16.2% (inactive): NCI-H522 lung
85.1% (inactive) and 3.68% (active): RXF 393 renal

Nc1ccc2[nH]c(-c3ccccc3)cc(=O)c2c1
inactive: NCI-H23 lung 98.3% | NCI-H226 lung 101% | NCI-H322M lung 97.5% | HOP-62 NSCLC 96.8% | NCI-H460 lung 97.4% | A549/ATCC NSCLC 102% | 786-0 renal 96.6% | DU-145 prostate 101% | MALME-3M melanoma 80.4% | MDA-MB-231 breast 100% | RXF 393 renal 89.9% | SF-268 CNS 90.7% | SF-295 CNS 93.5% | SF-539 CNS 88.5% | UACC-257 melanoma 79.8% | M14 melanoma 70.6%

Cc1cc(O)c2c(c1)C(=O)c1cc(O)cc(O)c1C2=O
-3.28% (active) and 20.5% (inactive): HOP-92 NSCLC
inactive: NCI-H23 lung 71% and 91.7% | NCI-H226 lung 84.8% and 90.8% | NCI-H322M lung 94.6% and 107% | NCI-H460 lung 98% and 102% | NCI-H522 lung 61% and 78.8% | A549/ATCC NSCLC 77.5% and 81.1% | 786-0 renal 74.6% and 83.3% | COLO 205 colon 102% and 96.7% | DU-145 prostate 87.2% and 104% | K-562 leukemia 75.9% and 87.9% | MALME-3M melanoma 54.4% and 94.1% | MDA-MB-231 breast 78.7% and 87.3% | RXF 393 renal 90.7% and 107% | SF-268 CNS 89.8% and 97.6% | SF-295 CNS 82.8% and 94.9% | SF-539 CNS 93.1% and 86% | UACC-257 melanoma 84.8% and 92.2% | M14 melanoma 110% and 93.6%

Cc1ccc(S(=O)(=O)NCN2C(=O)c3ccccc3C2=O)cc1
inactive: NCI-H23 lung 103% | NCI-H226 lung 115% | NCI-H322M lung 105% | HOP-62 NSCLC 112% | NCI-H460 lung 113% | 786-0 renal 103% | DU-145 prostate 125% | K-562 leukemia 106% | MALME-3M melanoma 133% | MDA-MB-231 breast 117% | RXF 393 renal 121% | SF-268 CNS 106% | SF-295 CNS 100% | SF-539 CNS 112% | UACC-257 melanoma 104% | M14 melanoma 109%

CC1=CCC2CC1C2(C)C (stereo unspecified)
-8.84% (active) and 108% (inactive): UACC-257 melanoma
inactive: NCI-H23 lung 80.7% and 93.5% | NCI-H226 lung 101% and 97.7% | NCI-H322M lung 92.4% and 94.8% | HOP-62 NSCLC 82.8% and 68.9% | NCI-H460 lung 106% and 102% | NCI-H522 lung 92.9% and 39.9% | A549/ATCC NSCLC 94.3% and 83.6% | 786-0 renal 101% and 98.6% | COLO 205 colon 89.2% and 103% | DU-145 prostate 98.6% and 112% | K-562 leukemia 102% and 98.4% | MALME-3M melanoma 101% and 127% | MDA-MB-231 breast 95.8% and 96.9% | RXF 393 renal 102% and 71% | SF-268 CNS 115% and 94.1% | SF-295 CNS 94.2% and 106% | SF-539 CNS 102% | M14 melanoma 98.3% and 90.3%

Cc1ccc(-c2noc(CC(=O)c3ccc([N+](=O)[O-])cc3)n2)cc1
inactive: NCI-H23 lung 95.9% | NCI-H226 lung 92.9% | NCI-H322M lung 105% | NCI-H460 lung 103% | HOP-92 NSCLC 101% | NCI-H522 lung 95.2% | A549/ATCC NSCLC 94.6% | 786-0 renal 99.6% | COLO 205 colon 109% | DU-145 prostate 101% | K-562 leukemia 89.1% | MALME-3M melanoma 110% | MDA-MB-231 breast 104% | RXF 393 renal 102% | SF-268 CNS 95.6% | SF-295 CNS 99% | SF-539 CNS 98.2% | UACC-257 melanoma 107% | M14 melanoma 96.5%

S=C1SCN(Cc2ccccc2)CN1Cc1ccccc1
inactive: NCI-H23 lung 81.2% | NCI-H226 lung 88.8% | NCI-H322M lung 94.5% | HOP-62 NSCLC 100% | NCI-H460 lung 95.5% | NCI-H522 lung 21.5% | A549/ATCC NSCLC 93.7% | 786-0 renal 49.8% | COLO 205 colon 78.1% | DU-145 prostate 41.8% | K-562 leukemia 46.4% | MALME-3M melanoma 92.1% | MDA-MB-231 breast 85% | RXF 393 renal 87.1% | SF-268 CNS 73.5% | SF-295 CNS 100% | SF-539 CNS 91.4% | UACC-257 melanoma 95.2% | M14 melanoma 82.3%

O=C(O)CSCc1nc2ccccc2[nH]1
inactive: NCI-H23 lung 95.7% | NCI-H226 lung 106% | NCI-H322M lung 117% | HOP-62 NSCLC 120% | NCI-H460 lung 105% | NCI-H522 lung 104% | A549/ATCC NSCLC 110% | 786-0 renal 103% | DU-145 prostate 111% | MALME-3M melanoma 127% | MDA-MB-231 breast 98.4% | RXF 393 renal 112% | SF-268 CNS 99.2% | SF-295 CNS 112% | SF-539 CNS 103% | UACC-257 melanoma 111% | M14 melanoma 97.4%

CC(C)(O)Cn1cc(-c2ccc3nc(OC4CC4)ccc3c2)c2c(N)ncnc21
inactive: NCI-H23 lung 70.1% and 42% | NCI-H226 lung 56.5% and 26.5% | NCI-H322M lung 96.7% and 73.5% | HOP-62 NSCLC 73.8% and 39.8% | NCI-H460 lung 88.5% and 27.6% | NCI-H522 lung 67.1% and 36.8% | A549/ATCC NSCLC 75.3% and 51.3% | 786-0 renal 89.1% and 60.2% | COLO 205 colon 91.3% and 58.7% | DU-145 prostate 102% and 75.6% | K-562 leukemia 88% and 35.8% | MALME-3M melanoma 70.2% and 44.2% | MDA-MB-231 breast 69.2% and 46.4% | RXF 393 renal 73.3% and 50.5% | SF-268 CNS 91.2% and 57.1% | SF-295 CNS 79.2% and 56.7% | SF-539 CNS 81.6% and 58.6% | UACC-257 melanoma 70.8% | M14 melanoma 80.6% and 62.3%
